Inhibition data for 100 compounds are collected here from PubChem BioAssay AID1850 (Southern Research Specialized Biocontainment Screening …, 2009).

Screen size: about 310,000 compounds; about 1,000 (0.32%) were called active. A selection follows. Entries with a potency or affinity are not part of this list. A number with no mark means an inactive call. How the calls were made is not given here.

The test in a line: PhoP regulon inhibitors, Salmonella typhi PhoP promoter GFP reporter, confirmatory (AID 1850).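 Further: 0% = induced wells with vehicle and 100% = uninduced wells.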 The settings on record: fluorescence, 4 h, at 50 µM, stronger effect = higher value.
The term inhibition denotes the relative decrease from the control value, in per cent. On to `COc1ccc(OC)c(-n2nnnc2SCC(=O)NCc2ccc3c(c2)OCO3)c1`, for which the inhibition is 0.94%.

Turning to `c1ccc2c(c1)[nH]c1ccncc12`, the inhibition is -9.87%. As for `c1ccc2c(c1)[nH]c1cnccc12`, the inhibition was 7.53%. Take `COc1ccc2[nH]c3c(=S)nc[nH]c3c2c1`: the inhibition was 3.32%.

With `COc1ccc2[nH]c3c(Cl)ncnc3c2c1`, the inhibition was 1.3%. With `COc1cc(NC(=O)CSc2nnc(-c3ccncc3)n2C2CCCCC2)ccc1NC(=O)c1ccco1` the figure was -17.8%; with `Cc1cc(C)c(S(=O)(=O)N2CCC(C(N)=O)CC2)cc1C`, 16.3%.

`COc1ccc(-c2sc(Nc3ccc(F)c(F)c3F)nc2CCC(=O)NN)cc1`: the inhibition is 4.23%. With `CS(=O)(=O)N1N=C(c2ccco2)CC1c1ccccc1` (stereo not given) the figure was -3.63%. For the compound `NC(=O)C1CCN(C(=O)/C=C/c2cc(Br)ccc2F)CC1`, the inhibition is -0.48%. Take `CCOC(=O)CNC(=S)NN(C)C`: the inhibition was 10.8%. Then `CC(C)(C)OC(=O)N[C@@H](Cc1ccccc1)C(=O)N1CCC(C(=O)N[C@@H](CCC(N)=O)C(=O)O)CC1`, with -2.12%. Regarding `CCOc1ccc(CCNC(=O)c2cc(=O)[nH]c3ccc(S(=O)(=O)N(CC)CC)cc23)cc1OCC`, the inhibition was -9.13%.

Consider `O=C1C=C(O)c2cccc3cccc1c23`, for which the inhibition was -13.1%. Consider `O=C1C(=O)c2cccc3cccc1c23`, for which the inhibition was -2.11%. `CCOc1cc(N2CCOCC2)c(OCC)cc1NC(=O)CC12CC3CC(CC(C3)C1)C2`: the inhibition is -0.45%.

For the compound `COc1ccccc1Nc1nc(Cl)nc(NC(C)(C)C)n1`, the inhibition is -9.98%. For `Clc1ccc(-c2nc(Cc3ccccc3)no2)cc1`, the inhibition is 11.6%. Then `OCCNCc1cc(Br)ccc1OCc1ccccc1`, with -2.3%; and `OCCNCc1cc(Br)ccc1OCc1ccc(F)cc1`, with 10.4%; and `CCSP1(=S)N=C(N2CCOCC2)C(C#N)=C2CCCN21` (stereo not given), with -5.06%. Then `Cc1cccc(NCC(=O)N/N=C\c2cccn2C)c1`, with -0.18%; and `O=C(NNC(=O)c1ccccc1O)c1ccco1`, with 14.9%. Regarding `O=C(NNC(=O)c1cccs1)c1ccc(Br)o1`, the inhibition is -19.9%. Consider `O=C(NC(=S)NNC(=O)c1ccccc1O)c1cccs1`, for which the inhibition was 7.92%. With `O=C(NC(=S)Nc1ccc(NC(=O)c2cccs2)cc1)c1ccco1` the figure was -1.46%.

In the case of `COc1ccc(C(=O)NNC(=S)NC(=O)/C=C/c2cccs2)cc1`, the inhibition is 12%. On to `O=C(NNC(=O)c1cccs1)c1ccco1`, for which the inhibition is 0.32%. As for `O=C(Nc1ccc(NC(=O)c2cccs2)cc1)c1ccc(Br)o1`, the inhibition is 3.54%. With `O=C(NC(=S)NNC(=O)c1cc2ccccc2cc1O)c1ccco1` the figure was -70.1%; with `Cc1ccc(-c2nnn(CC(=O)Nc3ccccc3N3CCOCC3)n2)cc1`, -3.19%. As for `COC(=O)C(O)(c1ccc(N(C)C(=O)OC(C)C)cc1)C(F)(F)F` (stereo not given), the inhibition was 0.83%.

Turning to `CCOc1ccc(S(=O)(=O)N(C)c2ccc(OCC(=O)NC3=NCCS3)cc2)cc1`, the inhibition is -20.3%.

Consider `O=C(Nc1cccnc1Cl)c1cc(-c2ccc(F)cc2)on1`, for which the inhibition is 5.5%.

`CCN(CCn1cccn1)C(=O)c1cc(COc2ccc(F)c(F)c2)on1`: the inhibition was 6.34%. With `CCOC(=O)c1nc2c(=O)n(C)c(=O)n(C)c2n(C)c1=O`, the inhibition was 2.99%. Then `Cc1cccc(NC(=O)CSc2nnc(NC(=O)C3CC3)s2)c1C`, with 3.53%. For the compound `O=C(Cc1ccccc1)NNC(=O)c1cccs1`, the inhibition is 6.4%. With `O=C(NC(=S)NNC(=O)c1ccco1)c1ccc(F)cc1` the figure was 0.37%.

For the compound `O=C(Cc1ccc(Cl)cc1)NNC(=S)NC(=O)c1cccs1`, the inhibition was 11.9%.

Regarding `O=C(NC(=S)NNC(=O)c1ccco1)c1ccccc1`, the inhibition is 21.3%. With `CC(=O)N1CCN(c2ccccc2NC(=O)Cc2ccc(Cl)cc2)CC1`, the inhibition was -3.34%. Take `COC(=O)C(Cc1ccc(O)cc1)NC(=O)CCNC(=O)c1ccco1` (stereo not given): the inhibition is -6.89%.

For `CCCc1cc(CN(C)C(=O)CC2C(=O)NCCN2Cc2ccccc2C)[nH]n1` (stereo not given), the inhibition was -5.02%. With `CC(NS(=O)(=O)c1ccccc1)C(=O)NCc1ccco1` (stereo not given) the figure was 4.53%. For `COc1ccc(Nc2cc(C)c3ccccc3n2)cc1`, the inhibition was -2.31%. For the compound `COC(=O)c1cc(Nc2cc(C)c3c(O)cccc3n2)cc(C(=O)OC)c1`, the inhibition is -3.04%. As for `Cc1ccc(Nc2cc(C)c3ccc(O)cc3n2)cc1C`, the inhibition was 9.14%. Turning to `CC(=O)Nc1ccc(Nc2cc(C)c3ccccc3n2)cc1`, the inhibition is -5.65%. `Cc1ccc(-c2cc(C(=O)OCC(=O)Nc3ncc(C(F)(F)F)cc3Cl)c3ccccc3n2)cc1`: the inhibition is -6.32%. Then `O=C(CN1c2ccccc2S(=O)(=O)c2ccccc21)Nc1ccccc1F`, with 2.92%; and `CC(NC(=O)Cn1ncc(Cl)c(Cl)c1=O)C12CC3CC(CC(C3)C1)C2` (stereo not given), with -18.9%; and `O=C(CN1C2=NCCCN2c2ccccc21)c1ccc2c(c1)OCO2`, with 28.1%. Then `O=C(CN1C2=NCCCN2c2ccccc21)c1cccs1`, with 9.76%; and `O=C(O)CN1C2=NCCCN2c2ccccc21`, with -7.68%.

For `O=C(CN1C2=NCCN2c2ccccc21)c1ccc(Br)s1`, the inhibition is 13.2%. With `CCOC(=O)Nc1cc(Br)c2c(c1)OCCO2` the figure was 9.05%; with `CCCC[C@@H]1C[C@H]1[C@@H](NC(=O)c1ccco1)c1ccc(C(=O)OC)cc1`, -1.55%. With `COc1ccc(CNC(=O)c2ccc3c(=O)n(-c4ccccc4)c(=O)[nH]c3c2)cc1` the figure was 9.07%. Regarding `Cc1cccc2cc(CN(CCCO)C(=O)Nc3cccc(Cl)c3)c(=O)[nH]c12`, the inhibition was -2.46%. With `C=CCNc1nc(C(=O)OCC(=O)c2ccc(Cl)cc2)cs1` the figure was 0.24%. As for `CS(=O)(=O)Nc1cccc(C2=NN(C(=O)c3ccc(F)cc3)C(c3cccs3)C2)c1` (stereo not given), the inhibition was -1.48%.

With `O=C1OCCN1/N=C/c1ccc([N+](=O)[O-])o1`, the inhibition is -7.99%. For `O=C1C2C(C(=O)N1/N=C/c1ccc([N+](=O)[O-])o1)C1C=CC2C12CC2` (stereo not given), the inhibition was -7.07%.

On to `O=C(c1cc(S(=O)(=O)N2CCOCC2)c(Cl)cc1Cl)N1CCCCC1`, for which the inhibition was -2.41%. Then `OC(COc1ccccc1)CN(Cc1ccccc1)CC(O)COc1ccccc1` (stereo not given), with -0.87%; and `CCOc1ccc(-c2cc(C)[n+](CCN3CCOCC3)c(-c3ccc(OCC)cc3)c2)cc1`, with 8.34%; and `CCOc1ccc(-c2cc(C)[n+](CCO)c(-c3ccc(OCC)cc3)c2)cc1`, with -1.61%. On to `COC(=O)COc1ccc(C(=O)Cn2c(NCCCO)nc3ccccc32)cc1`, for which the inhibition was 4.11%. In the case of `Cc1ccc(C(=O)CCS(=O)(=O)c2ccc(Br)cc2)cc1`, the inhibition is -6.22%.

Take `Cc1ccc(C(=O)CCS(=O)(=O)c2ccc(Cl)cc2)cc1`: the inhibition was 2.23%. Then `COc1ccc(CC(=O)Oc2ccc(C(C)C)cc2)cc1S(=O)(=O)N1CCOCC1`, with 5.73%; and `Cc1ccc(S(=O)(=O)NN2C(=O)c3ccccc3NC2c2ccco2)cc1` (stereo not given), with -0.11%. With `O=C(O)c1ccc2c(c1)N(Cc1ccccc1)C(=O)c1ccccc1S2=O` (stereo not given) the figure was -5.21%. Then `COc1ccc(CSc2nnnn2Cc2ccccc2)cc1OC`, with -8.33%. As to `COC(=O)C1=CO[C@@H](OC2OC(CO)C(O)C(O)C2O)[C@@H]2C(CO)=CC[C@H]12` (stereo not given in full), the inhibition was -13%. With `CN(C)C(=O)C12CCC(C)(C(=O)C1Br)C2(C)C` (stereo not given) the figure was 7.02%; with `NC1=NC[C@H](Cc2ccccc2)N1CCc1cc(C(F)(F)F)cc(C(F)(F)F)c1`, -32.4%. With `CCCC[C@@H]1CN=C(N)N1CCc1cc(C(F)(F)F)cc(C(F)(F)F)c1` the figure was 11.5%. As to `FC(F)(F)c1cc(CCN2C(=S)NC[C@@H]2CC2CCCCC2)cc(C(F)(F)F)c1`, the inhibition was -1.84%.

For `NC1=NC[C@H](c2ccccc2)N1CCc1cccc(F)c1`, the inhibition is 12.6%. With `Cc1ccc(S(=O)(=O)N2CCCN(S(=O)(=O)c3ccc(C(F)(F)F)cc3)CC2)cc1` the figure was -17.3%; with `Cc1cc(=O)[nH]c(N/N=C/c2ccccn2)n1`, 18.1%; with `Cc1nnc(N/N=C/c2c[nH]c3ccccc23)[nH]c1=O`, -1.2%. With `Clc1cnc(N/N=C/c2ccncc2)c(Cl)c1` the figure was 1.77%; with `Cc1ccccc1C(=O)Nc1ccnn1C1CCN(CCCc2ccccc2)CC1`, -1.21%; with `CN(C)C(=O)c1sccc1Oc1ccc(F)cc1[N+](=O)[O-]`, 7.3%. Then `COC(=O)c1sccc1Oc1ccc(F)cc1[N+](=O)[O-]`, with 4.41%; and `COc1ccc(CSCC(=O)Nc2ccccc2SC)cc1`, with 8.6%; and `COc1cc2ncnc(NCCCN3CCOCC3)c2cc1OC`, with -4.12%. As for `CN1CCC(OC(=O)c2ccccc2Cl)CC1`, the inhibition was -6.15%. `CN1CCC(OC(=O)c2cccc(Cl)c2)CC1`: the inhibition is 4.43%.

Consider `COc1ccc(C(=O)OC2CCN(C)CC2)cc1`, for which the inhibition is 3.95%.

Turning to `CN1CCC(OC(=O)c2ccccc2)CC1`, the inhibition was 8.65%.

As for `CCOC(=O)c1ncn2c1C(=O)OC2(C)C`, the inhibition is 6.54%.

For the compound `CCOc1ccccc1OCc1nn2c(-c3ccc(C)cc3)nnc2s1`, the inhibition is 3%. `C#CCOCCOCCOCCNc1nc(N2CCN(C(=O)CCCCCCCCCCNC(=O)[C@H]([C@@H](C)CC)n3cc(CCCCCN)nn3)CC2)nc(N2CCN(C(=O)CCCCCCCCCCNC(=O)[C@H](CO)n3cc(CCCCCN)nn3)CC2)n1`: the inhibition is 9.35%. With `C#CCOCCOCCOCCNc1nc(N2CCOCC2)nc(N2CCN(C(=O)CCCCCCCCCCNC(=O)[C@H](CO)n3cc(CCCCCN)nn3)CC2)n1` the figure was -10.9%; with `C#CCOCCOCCOCCNc1nc(N2CCN(C(=O)[C@H]([C@@H](C)CC)n3cc(CCCCN)nn3)CC2)nc(N2CCN(C(=O)[C@H]([C@@H](C)CC)n3cc(CCCN=C(N)N)nn3)CC2)n1`, -1.05%; with `C#CCOCCOCCOCCNc1nc(N2CCOCC2)nc(N2CCN(C(=O)CCCCCCCCCCNC(=O)[C@H]([C@@H](C)CC)n3cc(CCCCN=C(N)N)nn3)CC2)n1`, 5.04%.
